This is part of a sample that, as a whole, favours compounds with a hit. Of some 79,000 tested, about 15% had one in any assay. Values without a mark were called inactive. The source made the active and inactive calls. Cut-off read from the data, not from the text of the source: active = growth inhibition above about 70%; inactive = the rest.
Columns and labels:
[1] = NCI Yeast Anticancer Drug Screen. Data for the rad50 strain (AID 155);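 note: 0% = growth of vehicle-only cultures of the same strain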; conditions: S. cerevisiae rad50 strain growth inhibition, stronger effect = higher value
Method in brief: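 Compounds were tested on a yeast strain with an engineered DNA damage repair alteration; the reported value is growth inhibition normalised to vehicle treatment.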

[2] = NCI Yeast Anticancer Drug Screen. Data for the mec2-1 strain (AID 157); conditions: S. cerevisiae mec2-1 strain, stronger effect = higher value
Method in brief: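 mec2-1 yeast strain, carrying an alteration in DNA damage repair or cell cycle control, was exposed to compounds; growth inhibition was measured relative to vehicle-treated controls.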

[3] = NCI Yeast Anticancer Drug Screen. Data for the sgs1 mgt1 strain (AID 161);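 note: 0% = growth of cultures given vehicle only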; conditions: S. cerevisiae sgs1 mgt1 strain, stronger effect = higher value
Method in brief: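 Compounds are added to genetically altered yeast, and growth is compared with cultures given vehicle alone to give percent inhibition.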

[4] = NCI Yeast Anticancer Drug Screen. Data for the cln2 rad14 strain (AID 165);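 note: 0% = growth equal to vehicle treated cultures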; conditions: S. cerevisiae cln2 rad14 strain, stronger effect = higher value
Method in brief: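 Yeast carrying cln2 and rad14 alterations (cell cycle control and DNA damage repair) were exposed to compounds. Growth inhibition was measured against vehicle-treated controls.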

[5] = NCI Yeast Anticancer Drug Screen. Data for the bub3 strain (AID 167); conditions: S. cerevisiae bub3 mutant strain, stronger effect = higher value
Method in brief: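 Growth of a checkpoint-deficient yeast mutant is measured after compound exposure. Values represent inhibition relative to vehicle.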

[6] = NCI Yeast Anticancer Drug Screen. Data for the mlh1 rad18 strain (AID 175); conditions: S. cerevisiae mlh1 rad18 strain growth inhibition, stronger effect = higher value
Method in brief: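 Growth inhibition of the yeast strain was measured after compound exposure and expressed relative to vehicle-treated controls. The strain carries defined defects in DNA damage repair.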

[7] = at 5.0 µM (retest, dose inferred, filed as 0.5)
[8] = at 50.0 µM (retest, dose inferred, filed as 5.0)

SMILES	growth inhibition [1, 7] [%]	growth inhibition [1, 8]	growth inhibition ([1]; at 50.0 µM)	growth inhibition [2, 7] [%]	growth inhibition [2, 8]	growth inhibition ([2]; at 50.0 µM)	growth inhibition [3, 7] [%]	growth inhibition [3, 8]	growth inhibition ([3]; at 50.0 µM)	growth inhibition [4, 7] [%]	growth inhibition [4, 8]	growth inhibition ([4]; at 50.0 µM)	growth inhibition [5, 7] [%]	growth inhibition [5, 8]	growth inhibition ([5]; at 50.0 µM)	growth inhibition [6, 7] [%]	growth inhibition [6, 8]	growth inhibition ([6]; at 50.0 µM)
CCCCCCCCCCOC(=O)c1cccnc1	5	86% (active)	-5.45%	0	52%	39.3%	7	74% (active)	30.6%	3	34%	-1.4%	8	91% (active)	78.2% (active)	9	87% (active)	80.5% (active)
O=[N+]([O-])c1ccc(N/N=C/CCCCCCCCCCBr)c([N+](=O)[O-])c1	-4	-3%	24.8%	-2	1%	10.4%	-5	0%	2.4%	-4	-6%	9.15%	-5	1%	50.3%	-1	-2%	21.4%
CC(=O)N1CCCC2=C1CCCCCCCCCC2	-7	4%	49.4%	-6	-5%	27.9%	-3	1%	70.6% (active)	3	-9%	22.9%	-12	-21%	29.2%	-6	-2%	13.8%
S=c1ncc2c([nH]1)C1c3ccccc3C2c2ccccc21	-9	98% (active)	86% (active)	-6	98% (active)	92% (active)	2	98% (active)	90.1% (active)	27	99% (active)	88% (active)	16	98% (active)	92.4% (active)	-1	98% (active)	90.5% (active)
Cc1ccc2cccc(N)c2c1	1	2%	-12.4%	3	9%	-2.2%	2	4%	-21.8%	1	-9%	46.4%	8	12%	-5.15%	2	8%	44.9%
COc1cccc2c1C(=O)c1c(O)c3c(c(O)c1C2=O)CC(O)(C(C)=O)CC3OC1CC(NCC2(O)OCC(O)C(O)C2O)C(O)C(C)O1 (configuration not stated)	54	98% (active)	85.2% (active)	33	98% (active)	86.5% (active)	38	98% (active)	79.8% (active)	38	94% (active)	73.3% (active)	27	98% (active)	83.2% (active)	62	97% (active)	87.9% (active)
CC(=O)OC(CCl)C(C)[N+](=O)[O-] (configuration not stated)	7	91% (active)	90.8% (active)	5	96% (active)	98.5% (active)	7	75% (active)	46.6%	6	83% (active)	36.9%	6	99% (active)	97.7% (active)	5	86% (active)	43.4%
Cc1c2cc[n+](C)cc2c(C)c2c1[nH]c1ccc(Cl)cc12	43	97% (active)	90.2% (active)	28	99% (active)	92.4% (active)	48	99% (active)	93% (active)	35	98% (active)	92.1% (active)	42	99% (active)	91.6% (active)	51	99% (active)	91% (active)
O=C1C(Cl)=C(NCCC2CCCN3CCCCC23)C(=O)c2ccccc21 (configuration not stated)	13	48%	65.3%	-8	54%	53.4%	10	55%	79.5% (active)	2	37%	63.7%	2	51%	26.1%	6	27%	70.8% (active)

— PubChem BioAssay (NCI)
